PGK inhibitor: blocks T. brucei phosphoglycerate kinase; hit rate 0.043% among 380,000; AID 602233; Potency, µM (top dose mostly 57.5 µM), for the others: top-dose activity change, negative = inhibition, actives largely listed as inhibitors; PGK/GAPDH coupled, Kinase-Glo luminescence, 60 min; P07378; note: nearly all actives have a fitted effect of over 60% in size
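Recombinant glycosomal PGK reaction used 1,3-bisphosphoglycerate generated in-well by GAPDH (100nM final) in 100mM TEA pH 7.6, 5mM MgCl2, 0.01% Tween-20. After 60 minutes at room temperature, ATP was read by Kinase-Glo Plus luminescence end-point.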
RGS4 inhibitor: blocks human RGS4-accelerated GTP hydrolysis | hit rate 0.039% among 390,000 | Transcreener GDP fluorescence polarization, RGS4-accelerated GTP hydrolysis | Potency, µM (titrated, usually from 114 µM), for inactives: top-dose activity change, negative = inhibition, most hits filed as inhibitors | P49798 | AID 504845; note: nearly all actives have a fitted effect of over 75% in size
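MLSMR compounds (23 nl, pin-transferred) preincubated 10 min at room temperature with a 500nM (2x) first reagent, then RGS4 at 900nM (2x) plus Transcreener GDP mix added; fluorescence polarization (620/688 nm) read before and after 90 min at 30 °C.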
USP2a inh: USP2a (human) protease inhibition; Potency, µM (top dose mostly 38.3 µM), for inactives: at the highest dose activity change, negative = inhibition, usual class: inhibitors; hit rate 0.01% among 330,000; USP2 core, Ub-CHOP2 coupled fluorogenic reporter, 485/531; O75604;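 note: plate controls were DMSO wells for no effect and full inhibition by NEM control for full effect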
Target sequence (O75604 whole entry, looked up): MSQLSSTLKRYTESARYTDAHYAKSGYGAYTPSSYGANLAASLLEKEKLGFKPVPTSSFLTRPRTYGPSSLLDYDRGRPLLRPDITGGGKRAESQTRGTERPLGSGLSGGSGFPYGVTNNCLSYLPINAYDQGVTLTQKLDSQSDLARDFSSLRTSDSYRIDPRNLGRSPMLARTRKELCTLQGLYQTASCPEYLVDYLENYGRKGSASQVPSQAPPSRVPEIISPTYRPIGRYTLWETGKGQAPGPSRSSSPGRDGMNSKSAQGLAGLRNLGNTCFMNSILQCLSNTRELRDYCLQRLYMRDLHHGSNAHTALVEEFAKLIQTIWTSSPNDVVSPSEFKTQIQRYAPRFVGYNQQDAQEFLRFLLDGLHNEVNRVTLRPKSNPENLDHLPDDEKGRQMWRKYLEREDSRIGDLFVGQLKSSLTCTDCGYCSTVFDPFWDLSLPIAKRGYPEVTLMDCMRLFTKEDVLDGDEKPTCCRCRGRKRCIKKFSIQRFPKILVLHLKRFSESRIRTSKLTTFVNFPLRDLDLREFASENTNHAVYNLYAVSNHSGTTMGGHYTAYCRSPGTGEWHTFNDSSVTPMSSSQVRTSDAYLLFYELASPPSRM
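USP2 core (10nM final) preincubated 30min RT with compound in 20mM Tris-HCl pH 8.0, 2mM CaCl2, 2mM beta-mercaptoethanol, 0.05% CHAPS; 25nM Ub-CHOP2 plus 25nM reporter substrate added, fluorescence (Ex485/Em531) read after 60min.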
Chronic BCR inh: blocks chronic active B-cell receptor signaling. Potency, µM (highest dose often 46.1 µM), for the others: at the highest dose activity change, negative = inhibition, hits mostly inhibitors. AID 493014. hit rate 0.05% among 340,000. ABC-DLBCL IkBa-CBG/CBR reporter, luminescence ratio, 4 h; active = well fitted inhibition curve with a large enough effect in the signal ratio, with a control signal flat, not every such curve was filed as active; inconclusive = small, poorly fitted or top-dose-only effect, or effect the other way, or a change in a side signal; the % refers to the signal ratio;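 note: plate controls were basal doxycycline-induced cells for no effect and cells given 10 µM MG132 for full effect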
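Compounds up to 46 uM were incubated four hours with TMD8 cells whose green CBG68 luciferase is fused to IkappaBalpha; red CBR luminescence normalised the signal, and concentration-effect curves were fitted to fusion, red and ratio data.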
Tb PFK inh: inhibitors of T. brucei phosphofructokinase; O15648; T. brucei PFK, ADP-Glo luminescence; Potency, µM (titrated, usually from 57.5 µM), without a hit: top-dose activity, negative = inhibition, hits mostly inhibitors; hit rate 0.17% among 330,000;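 note: 0% = uninhibited 1x PFK enzyme wells and -100% = no-enzyme wells; nearly all actives have a fitted effect of over 60% in size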
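In TEA buffer at pH 8.0 with 5 mM MgCl2, enzyme (1.25 nM) converted F6P (0.5 mM) and ATP (0.1 mM) for 45 min at room temperature. ADP product was read by luciferase luminescence.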
The depositor's hits bear a star; i = inactive; ? = inconclusive; . = no result given; ! = not confirmed by another sample; [ ] = another dose, or the depositor's remark. The list is not random: actives were taken first. Their share in the collection is about 0.25%. Unless noted, calls come from the whole dose curve; as a rule, active = well fitted curve in the direction sought with a large enough effect; inconclusive = small, poorly fitted or top-dose-only effect, or another doubt; inactive = no such curve, though single readings can be large; an effect the other way counts as inactive or inconclusive. Unless noted, % is set by controls: 0 for no effect and ±100 for the full control effect; potency is the fitted concentration of half-maximal effect.

SMILES	PGK inhibitor	RGS4 inhibitor	USP2a inh	Chronic BCR inh	Tb PFK inh
C[C@H](N)C(=O)O	.	i	.	.	.
Cc1ccc(CNC(=O)c2c(Nc3ccccc3C)sc(C(=O)c3ccc(F)cc3)c2N)cc1	10%	1%	.	22µM*	.
O=C(OC[C@H]1O[C@@H](OC(=O)c2cc(O)c(O)c(OC(=O)c3cc(O)c(O)c(O)c3)c2)[C@H](OC(=O)c2cc(O)c(O)c(OC(=O)c3cc(O)c(O)c(O)c3)c2)[C@@H](OC(=O)c2cc(O)c(O)c(OC(=O)c3cc(O)c(O)c(O)c3)c2)[C@@H]1OC(=O)c1cc(O)c(O)c(OC(=O)c2cc(O)c(O)c(O)c2)c1)c1cc(O)c(O)c(OC(=O)c2cc(O)c(O)c(O)c2)c1	.	.	5µM*	?	0.095µM*
CCOc1ccc(OCC(=O)Nc2nccs2)cc1	?	-27%	-1%	?	27µM*
CCCSc1nnc(Sc2nnnn2-c2ccccc2)s1	-4%	-22%	-2%	9.2µM*	-8%
Cc1cn(C2CC3OCC(NC(=O)C4CCCN4C(=O)OC(C)(C)C)C3O2)c(=O)[nH]c1=O (stereo not drawn)	.	3%	.	.	.
CSc1ccccc1NC(=O)COc1ccc(Cl)cc1Cl	-2%	20%	1%	5%	-2%
C[C@]1(C(=O)O)CCC[C@]2(C)c3cc(O)ccc3CC[C@@H]12	.	1.1µM*	.	.	.
COc1ccc(-c2c(C3C4C=CCC(C)C4C(=O)N3Cc3ccccc3)ccc3ccccc23)cc1 (stereo not drawn)	.	-1%	.	.	.
O=C1C[C@H](c2ccc3ccccc3c2)N1S(=O)(=O)c1ccccc1[N+](=O)[O-]	.	-28%	.	.	.
Cc1cccc(Cn2cccc2CNS(=O)(=O)c2ccccc2F)c1	-2%	-19%	.	.	.
CCC1CC=CC2C1C(=O)N(Cc1ccccc1)C2c1ccc2ccccc2c1 (stereo not drawn)	.	8%	.	.	.
Cc1csc(N=Nc2ccc(N(C)C)cc2)[n+]1[O-]	16µM*	.	.	.	.
O=C(NCc1ccc2c(c1)OCO2)c1cc([N+](=O)[O-])ccc1N1CCCCC1	-8%	-12%	-4%	23µM*	-7%
Cc1nc2sc(-c3ccccc3)cc2c(=O)n1N	20µM*	8%	1%	?	-2%
O=C(NCc1ccco1)c1cc([N+](=O)[O-])ccc1N1CCCCC1	-3%	-17%[11.4 µM]	0%	1%	-1%
C[C@@H](N)C(=O)O	.	21µM*!	.	.	.
Cc1ccccc1Nc1sc(C(=O)c2ccccc2)c(N)c1C(=O)NCc1ccc(Cl)cc1	2%	8%	.	?	.
CN(C)c1ccc(N=Nc2ccc(C(=O)O)cc2)cc1	-13%	?	-8%	?	?
Cc1ccc(C(=O)c2cc([N+](=O)[O-])ccc2N2CCCCC2)cc1	-3%	18%	-5%	23µM*	9%
CC(C)=CC[C@@H](O)C1=CC(=O)c2c(O)ccc(O)c2C1=O	.	i	.	.	.
O=c1cc(-c2ccccc2)[nH]c2ccccc12	1%	23%	2%	11µM*	0%
Cc1cc(C)cc(N=Cc2ccc([N+](=O)[O-])s2)c1	-3%	14%	3%	?	-10%
C=CCCN(Cc1ccc(OC)cc1)S(=O)(=O)c1ccccc1Br	.	-5%	.	.	.
CC(C)C[C@@H](N)C(=O)O	.	38µM*	.	.	.
SMILES	PGK inhibitor	RGS4 inhibitor	USP2a inh	Chronic BCR inh	Tb PFK inh
Cc1ccc(-c2nnc3n2N=C(c2ccccc2)CS3)cc1	-3%	2%	3%	?	-1%
COc1ccc(-c2ccoc2)cc1C1C2C=CCC(C)C2C(=O)N1Cc1ccccc1 (stereo not drawn)	.	-50%	.	.	.
O=[N+]([O-])c1ccc(C=Nc2ccc(Cl)c([N+](=O)[O-])c2)s1	.	.	9%	-9%	24µM*
O=C(COc1ccc(Cl)cc1Cl)Nc1ccccn1	?	33%	-1%	?	17µM*
Cc1ccc(C(=O)c2cc([N+](=O)[O-])ccc2N2CC(C)OC(C)C2)cc1 (stereo not drawn)	-1%	?	3%	?	-2%
COc1ccc(C2=Nn3c(nnc3-c3ccc(OC)cc3)SC2)cc1	-5%	-42%	-8%	6.5µM*	-6%
COc1cc(N)c(Cl)cc1C(=O)CCC1CCN(CCNS(C)(=O)=O)CC1	.	38µM*!	.	.	.
Clc1ccc(C2=Nn3c(nnc3-c3cc(-c4ccccc4)n[nH]3)SC2)cc1	-8%	-7%	0%	5.2µM*	-7%
Clc1ccc(-c2c[n+](Cc3ccc(Cl)c(Cl)c3)c3n2CCC3)cc1	.	.	5%	?	12µM*
CC1CC=CC2C1C(=O)N(Cc1ccccc1)C2c1ccc(/C=C/c2ccccc2)cc1F (stereo not drawn)	.	-20%	.	.	.
Cc1ccc(-c2c[n+](Cc3ccc(Cl)cc3)c3n2CCC3)cc1	-8%	-15%	11%	?	?
COc1cccc(/C=N/NC(=O)c2[nH]nc3c2CCc2ccccc2-3)c1	-2%	0%	0%	18µM*	-4%
CC(=O)c1ccc(-c2ccc(C3C4C=CCCC4(C)C(=O)N3Cc3ccccc3)c(F)c2)cc1 (stereo not drawn)	.	6%	.	.	.
Nc1nc(N2CCN(C(=O)c3ccco3)CC2)nc2ccc(Br)cc12	8.9µM*	-50%[56.9 µM]	0%	0%	1%
c1ccc(C2=Nn3c(nnc3-c3cc(-c4ccccc4)n[nH]3)SC2)cc1	7%	-9%	0%	12µM*	17%

Screening data deposited in PubChem by National Center for Advancing Translational Sciences (NCATS).
